Source: PubChem BioAssay (National Center for Advancing Translational Sciences (NCATS))
This excerpt belongs to a sample that is enriched for hits.
HTT aggregate = inhibitors of mutant huntingtin aggregate formation in PC12 cells | AID 1688 | PC12 HttQ103-GFP aggregates, Acumen cytometry, 40 h | hit rate 1.1% among 220,000 | Potency, µM (highest dose often 46.1 µM), inactives show at the highest dose activity change, negative = inhibition, usual class: inhibitors; note: potency is the fitted concentration of half-maximal effect; % is set by controls: 0 for no effect and ±100 for the full control effect; nearly all actives have a fitted effect of over 60% in size
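PC12 cells with ecdysone-inducible HTT exon1 Q103-GFP, induced by 100 nM tebufenozide, given compounds in a concentration series. GFP aggregates (1–25 um, 6 SD above background) counted in lysates by laser-scanning cytometry, 488 nm excitation.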
PNC assembly inh = blocks assembly of the perinucleolar compartment; PC3M PTB-GFP, PNC prevalence imaging, 16 h; hits give low values; activity change (PNC), negative = inhibition, % at 10 µM; hit rate 3.1% among 140,000; AID 2417;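 active = readout at or below -70, meaning at least 70% loss of cells showing the perinucleolar compartment, a nuclear body marking cancer cells; inconclusive = readout between -30 and a set limit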;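 note: plate controls were DMSO wells for no effect and camptothecin positive control wells for full effect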
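PC3M cells stably expressing PTB-GFP, 750–1000 cells/well, treated 16 h at 37 °C with compound (23 nl of library stock), in duplicate. After paraformaldehyde fixation and Hoechst stain, imaged at 20x; PNC prevalence scored by image analysis.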
HTT ATP protect = cytoprotection in Huntington HTT-Q103 PC12 cell model | PC12 HTT-Q103 induced, cytoprotection, ATP luminescence, 40 h | Potency, µM (series often up to 56.4 µM), for the others: cytoprotection (ATP increase), most hits filed as activators | hit rate 0.14% among 230,000 | AID 1471; note: potency is the fitted concentration of half-maximal effect; % of control where 0% means no effect; nearly all actives have a fitted effect of over 45% in size
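Cells were plated at 1500 per well in phenol red-free DMEM with 5% equine and 5% calf serum. Tebufenozide (100 nM final) and compounds were added, then ATPlite reagent, and luminescence was read.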
* marks the source's active call; other numbers are inactive results; u = inconclusive; x = no result given; [ ] = remark or other dose. Unless noted, calls come from the whole dose curve; as a rule, active = well fitted curve in the direction sought with a large enough effect; inconclusive = small, poorly fitted or top-dose-only effect, or another doubt; inactive = no such curve, though single readings can be large; an effect the other way counts as inactive or inconclusive.

SMILES	HTT aggregate	PNC assembly inh	HTT ATP protect
CC(=O)c1c(O)cc(C)n(-c2ccc(F)cc2)c1=O	0%[9.22 µM]	x	-20%
Cc1ccc(OCCCCn2cnc3ccccc32)c(C)c1	3.2µM*	4	-153%
Cc1ccc(/C=N/NC(=O)c2cccc(S(=O)(=O)Nc3cccc(Cl)c3)c2)o1	14%	x	x
CC(C)NC(=O)c1ccc(CNC(=O)OCC(F)(F)F)cc1	-4%	27	1%
C[C@H](NC(=O)c1ccc(Cl)cc1)C(=O)NCCc1ccc(S(N)(=O)=O)cc1	4%	x	1%
Brc1c(CSc2nc3ccccc3s2)nc2ncccn12	6%	-8	24%[10 µM]
CC(C)n1nnnc1C(c1ccc(F)cc1)N1CCN(C2CCCC2)CC1 (centres undefined)	-2%	u	7%[10 µM]
COc1cc2c(cc1OC)CN(C(=O)C(C)(C)C)CC2	-12%	-106*	-35%
COc1ccccc1NC(=O)CN1CCN(Cc2ccccc2)CC1	-6%	-87*	8%
O=C(NC1=NCCS1)C1CCCCC1	-14%	x	1%[10 µM]
CC(C)C1Oc2ccccc2N(CC(=O)N(Cc2ccccn2)C2CC2)C1=O (centres undefined)	-4%	-100*	30%[10 µM]
CC(C)(C)NC(=O)Cn1c(SCC(N)=O)nc2ccccc21	6%	57	-8%
Cc1ccc(CCN2CC(C(=O)NCc3ccco3)CC2=O)cc1 (centres undefined)	9%	u	-10%
CCC(=O)Nc1cccc(NC(=O)CSc2nnc(C3CC3)n2C)c1	-8%	30	-9%[10 µM]
CN=C(NC#N)Nc1ccc(C2=NNC(=O)CC2C)cc1 (centres undefined)	x	x	-21%
CCc1ccc(C2C3=C(CC(C)(C)CC3=O)OC3=C2C(=O)CC(C)(C)C3)cc1	-1%	0	x
CCOC(=O)CNC(=O)CSc1nc2cccnc2n1Cc1ccccc1	7%	-80*	4%[10 µM]
COc1cc2cc(CN(Cc3cccs3)C(=S)Nc3cccc(C)c3)c(=O)[nH]c2cc1OC	-1%	-113*	-13%[10 µM]
CCCn1c(CCc2ccccc2)nnc1SCC(=O)N1CCOCC1	-2%	-5	-16%[0.074 µM]
CC1CCCCC1NC(=S)Nc1cccc(S(=O)(=O)N(C)C)c1 (centres undefined)	-13%	x	-20%
COc1cc2c(C(=O)NCc3ccc(C)o3)cn(CC(C)C)c(=O)c2cc1OC	18%	-108*	-27%
Cc1nn(Cc2ccc(Cl)c(Cl)c2)c(C)c1NC(=O)c1cc(CC(C)C)on1	10µM*	3	15%
Cc1noc(N)c1C(=O)Nc1ccccc1F	-2%	u	15%
CCNc1ccc2noc3c2c1C(=O)c1ccccc1-3	-24%	-100*	27%[10 µM]
Cc1cc(N/N=C/c2cccc(Cl)c2)nc(-n2nc(C)cc2C)n1	2%[9.22 µM]	x	19%[10 µM]
SMILES	HTT aggregate	PNC assembly inh	HTT ATP protect
CCOC(=O)c1cnn2c(N)c(C#N)cnc12	8%[9.22 µM]	x	-13%
Cc1cccc(N(CC(=O)Nc2ccc(CC#N)cc2)S(C)(=O)=O)c1	-3%	-84*	-2%
N/C(=N\OC(=O)COc1ccc([N+](=O)[O-])cc1)c1ccncc1	0%	x	x
Nc1nc(Cl)cc(N2CCC(c3cc(-c4ccc(Cl)cc4)n[nH]3)CC2)n1	u	4	-87%
O=C(COC(=O)CCCc1nc2ccccc2s1)NC(=O)NCc1ccco1	6%	x	-21%[10 µM]
CC(=O)Nc1nonc1-c1nc2ccccc2n1CCC#N	-5%	-17	-2%[10 µM]
CCc1nnc(NC(=O)CSc2nnc3c(C)cc4c(C)ccc(C)c4n23)s1	2%	-113*	-44%[10 µM]
CCOc1cc(C(=O)O/N=C(\N)c2ccc([N+](=O)[O-])cc2)cc(OCC)c1OCC	-1%	110	-6%
COc1ccc(OC)c(S(=O)(=O)N(C)CC(=O)Nc2cc(Cl)ccc2OC)c1	-3%	3	27%[10 µM]
CCCN1C(=O)c2cc(C(=O)NCc3cccs3)ccc2C1O (centres undefined)	3%	-13	-13%
COc1ccc(-c2cc(C(F)F)nn2-c2ccc(S(N)(=O)=O)cc2)cc1F	8%	x	8.9µM*
COc1ccc(C(=O)Nc2cc3c(oc2=O)CCCC3=O)cc1	-2%	x	u
OCCC1CN(CC(c2ccccc2)c2ccccc2)CCN1C1CCCC1 (centres undefined)	11%[9.22 µM]	x	8%[10 µM]
